± gives the standard deviation of the averaged measurements.

The assay has as its system Caenorhabditis elegans N2. As to the kind of experiment: egg-laying rate relative to DMSO control (serotonin + nicotine background) (fraction of control); higher = more egg-laying. The following applies: background: 12.3 mM serotonin + 7.7 mM nicotine; 60 µM; 1 h. The procedure:
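About 20 young-adult wild-type C. elegans (N2) per well in 96-well plates were exposed to 60 uM compound for 1 h at room temperature, either in M9 buffer (to find stimulators) or in 12.3 mM serotonin + 7.7 mM nicotine (NS, to find inhibitors). Eggs per worm per hour were counted by automated imaging and normalised to the mean of proximal DMSO control wells. Values average the primary screen and two retests of the worm-active (wactive) Egl modulators.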
Consider `CCOc1ccc(/C=C/[N+](=O)[O-])cc1` [wact-385], for which the egg-laying rate is 0.313 ± 0.11.
